{"source": "PubChem BioAssay AID2540", "about": "(Sanford-Burnham Center for Chemical Genomics, 2010)", "note": "Screen size: about 330,000 compounds; about 4,100 (1.2%) were called active. The sample as a whole holds a higher share of actives than the screen did. Values without a mark were called inactive. Rule as the data show it: active = inhibition above about 50%; inactive = the rest.", "data": [{"biological_target": "Sentrin-specific protease 8 (Homo sapiens) (UniProt Q96LD8)", "sequence (Q96LD8 whole entry, looked up)": "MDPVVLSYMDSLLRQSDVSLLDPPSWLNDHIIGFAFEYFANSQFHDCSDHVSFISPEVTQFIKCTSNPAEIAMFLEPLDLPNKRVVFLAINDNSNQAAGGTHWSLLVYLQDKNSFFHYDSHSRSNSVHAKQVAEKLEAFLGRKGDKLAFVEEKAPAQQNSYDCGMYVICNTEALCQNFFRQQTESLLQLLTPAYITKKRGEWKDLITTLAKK", "test": "blockers of human SENP8 peptidase activity – biochemical, luminescence, primary screen (AID 2540)", "details": "purified SENP8, Z-RLRGG-aminoluciferin cleavage, at 10 µM, active compounds read high", "values": [{"molecule": "Cc1cccc(Nc2nc(-c3ccccc3)cs2)n1", "inhibition": "81.3% (active)"}, {"molecule": "CCCN1CC=C2C(C#N)=C(N)C(C#N)(C#N)C(c3cc(OC)ccc3OC)C2C1", "note": "(centres undefined)", "inhibition": "0.594%"}, {"molecule": "CC(=O)Nc1cccc(-c2csc(Nc3cccc(C)n3)n2)c1", "inhibition": "90.4% (active)"}, {"molecule": "O=C(CCCCO)c1ccc(O)c(Cl)c1", "inhibition": "-4.6%"}, {"molecule": "CC(=O)NNc1cc(=O)c2c(=O)n(C)c(=O)n(C)c2[nH]1", "inhibition": "5.83%"}, {"molecule": "O=C(COC(=O)c1c2c(nc3ccccc13)CCCC2)c1ccc(Br)s1", "inhibition": "-1.41%"}, {"molecule": "O=C(Nc1ccccc1C(F)(F)F)N1CCCC1c1cccnc1", "note": "(centres undefined)", "inhibition": "1.35%"}, {"molecule": "CCc1noc(C)c1C(=O)Nc1nc(-c2ccccc2)cs1", "inhibition": "-12.4%"}, {"molecule": "O=C(NCC1CC1)c1onc(CSc2ccccc2)c1C(=O)NCC1CC1", "inhibition": "1.24%"}, {"molecule": "COc1cccc2sc(Nc3nc(C)c(C(C)=O)s3)nc12", "inhibition": "66.7% (active)"}, {"molecule": "CC(C)(C)OC(=O)C[C@@H]1C/C=C\\C[C@H](CC(=O)N[C@@H](CO)Cc2ccccc2)C(=O)N[C@H](Cc2ccccc2)COC1=O", "inhibition": "-7.09%"}, {"molecule": "Cc1c(O)c(C)c2c(c1O)C(=O)C[C@@H](c1ccccc1)O2", "inhibition": "6.05%"}, {"molecule": "Cc1cccc(NS(=O)(=O)c2cccc(C(=O)NNC(=O)c3ccccc3O)c2)c1", "inhibition": "50.1% (active)"}, {"molecule": "COc1cc(NC(=S)NCCSc2ccc(C)cc2)cc(OC)c1", "inhibition": "-1.13%"}, {"molecule": "CCN1CCCC1CNC(=O)Cn1cnc2ccc(S(=O)(=O)N3CCC(C)CC3)cc2c1=O", "note": "(centres undefined)", "inhibition": "3.55%"}, {"molecule": "CCCc1cc(=O)[nH]c(SCc2ccc(C#N)cc2)n1", "inhibition": "0.541%"}, {"molecule": "O=C(O)c1ccc(OCC2CCCO2)cc1", "note": "(centres undefined)", "inhibition": "-8.8%"}, {"molecule": "Nc1[nH]c(=S)nc2nc(-c3ccccc3)c(-c3ccccc3)nc12", "inhibition": "-9.6%"}, {"molecule": "CN(C(=O)CSc1nncc2ccccc12)C1CCCCC1", "inhibition": "-9.8%"}, {"molecule": "CN1CCN(Cc2nc3cc(NC(=O)COc4ccc([N+](=O)[O-])cc4)ccc3n2C)CC1", "inhibition": "0.315%"}, {"molecule": "Cc1noc(C)c1/C=N/Nc1ccc2ccccc2n1", "inhibition": "-8.03%"}, {"molecule": "CCOC(=O)C1CCCCN1Cc1ccc(OC)c(OC)c1OC", "note": "(centres undefined)", "inhibition": "-0.162%"}, {"molecule": "CC(C)[C@H](NC(=O)N1c2ccccc2NC(=O)[C@@H]1C(C)C)C(=O)N[C@H](C(=O)O)c1ccccc1", "inhibition": "-11.1%"}, {"molecule": "CCc1ccc(-c2cc(C(=O)NCc3ccco3)c3ccccc3n2)s1", "inhibition": "-4.94%"}, {"molecule": "Cc1ccc(CNC(=O)[C@@H](NC(=O)Cc2ccccc2)C(C)C)cc1", "inhibition": "2.25%"}, {"molecule": "COc1ccc(CCNC(=O)C2CCCN2C(=O)Nc2ccccc2)cc1OC", "note": "(centres undefined)", "inhibition": "-4.97%"}, {"molecule": "O=C(C1CCN(C2CCN(Cc3ccc4cc(F)ccc4n3)CC2)CC1)N1CCCC1", "inhibition": "-5.41%"}, {"molecule": "Cc1ccn2cc(C(=O)NC3CCN(Cc4ccccc4)CC3)nc2c1", "inhibition": "3.06%"}, {"molecule": "Cc1nnc(SCc2ccc(C(=O)c3ccc(Cl)cc3)o2)n1-c1ccccc1", "inhibition": "-8.59%"}, {"molecule": "CCN(CC)C(=O)CC1(c2ccccc2OC)CCOC(C(C)C)C1", "note": "(centres undefined)", "inhibition": "-10.8%"}, {"molecule": "Cc1cccc(NC(=O)c2cc(N3C(=O)CCC3=O)ccc2Cl)n1", "inhibition": "-1.19%"}, {"molecule": "CN(C)C(=O)c1ccc(NC(=O)COC(=O)c2cc3c(s2)CCCCC3)cc1", "inhibition": "-5.57%"}, {"molecule": "O=c1c2c(nc3cc(-c4cccc(Cl)c4)[nH]n13)CCCC2", "inhibition": "61.8% (active)"}, {"molecule": "Cc1cc(O)cc(O)c1C(=O)Cc1cnn(-c2ccccc2)c1", "inhibition": "-5.32%"}, {"molecule": "c1ccc(Nc2nc(-c3ccncc3)cs2)nc1", "inhibition": "80.4% (active)"}, {"molecule": "Cc1cccnc1CCNC(=O)C1CCC(=O)N(Cc2cccc(F)c2)C1", "note": "(centres undefined)", "inhibition": "-1.77%"}, {"molecule": "CCOc1ccc(N/C=C/C(=O)c2ccccc2)cc1", "inhibition": "93.7% (active)"}, {"molecule": "CCCC(C(=O)n1nc(C)cc1C)C(NS(=O)(=O)c1ccc(C)cc1)c1ccccc1", "note": "(centres undefined)", "inhibition": "-2.3%"}, {"molecule": "COc1ccc(/C=N/OCC(=O)N(Cc2ccccc2)c2ccccc2C(=O)O)cc1", "inhibition": "-0.249%"}, {"molecule": "CC(CCc1ccc(O)cc1)NCc1ccc(Cl)cc1Cl", "note": "(centres undefined)", "inhibition": "-5.92%"}, {"molecule": "Cc1ccccc1Nc1nc(-c2cccnc2)cs1", "inhibition": "44%"}, {"molecule": "CN1CCN(c2ccc(NC(=O)c3ccc4c(c3)OCCO4)cc2Cl)CC1", "inhibition": "3.49%"}, {"molecule": "O=C(c1cnn(-c2ccc(Cl)cc2)c1)c1ccccc1O", "inhibition": "91.4% (active)"}, {"molecule": "O=c1[nH]c(CN2CCOCC2)nc2scc(-c3ccccc3)c12", "inhibition": "1.83%"}, {"molecule": "COc1ccc(CCNC(=O)CCn2c(=O)c3ccccc3n(CC(=O)NCC3CCCO3)c2=O)cc1OC", "note": "(centres undefined)", "inhibition": "-9.64%"}, {"molecule": "COc1ccc(N(CC(=O)NCCSCc2cccc(Cl)c2)S(C)(=O)=O)cc1", "inhibition": "4.81%"}, {"molecule": "CCc1ccc2oc(-c3ccc(N)cc3)nc2c1", "inhibition": "89.6% (active)"}, {"molecule": "COc1ccccc1N=Cc1c(O)c2ccccc2oc1=O", "inhibition": "58.3% (active)"}, {"molecule": "O=C(Nc1cccnc1Cl)c1cc(-c2ccccc2O)on1", "inhibition": "-7.17%"}]}]}
